Assay results reported in PubChem BioAssay (NCATS).
Inconclusive results are not listed. The source made the active and inactive calls. Unless noted, calls come from the whole dose curve.

Columns and labels:
[1] = molecular target: Estrogen receptor (Homo sapiens) (UniProt P03372); experiment: qHTS assay for small molecule antagonists of estrogen receptor alpha signaling (AID 588513; active = well fitted curve in the direction sought with a large enough effect in the signal ratio, with a control signal flat, not every such curve was filed as active; the % refers to the signal ratio; note: % is set by controls: 0 for no effect and ±100 for the full control effect)
Method in brief: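 Fluorescence from CCF4 substrate after 2 h at room temperature gave reporter activity; cells had been exposed to compound and 0.5nM 17-beta-estradiol for 18 h at 37 C. Hill-equation fitting yielded IC50 and maximal response.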

[2] = molecular target: Androgen receptor (Homo sapiens) (UniProt P10275); experiment: qHTS assay for small molecule agonists of androgen receptor signaling (AID 588515; active = well fitted curve in the direction sought with a large enough effect in the signal ratio, with a control signal flat; the % refers to the signal ratio; note: % is set by controls: 0 for no effect and ±100 for the full control effect); conditions: AR-UAS-bla HEK293, beta-lactamase ratio, agonist 16 h; stronger effect = higher value
Method in brief: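 Stimulation of an AR-responsive β-lactamase reporter in GripTite HEK293 cells was measured after 16 h compound exposure at 37 °C, via CCF4 fluorescence after 2 h RT. EC50 from Hill fits, normalized to R1881 at 30 nM.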

[3] = molecular target: Androgen receptor (Homo sapiens) (UniProt P10275); experiment: qHTS assay for small molecule antagonists of androgen receptor signaling (AID 588516; active = well fitted curve in the direction sought with a large enough effect in the signal ratio, with a control signal flat, not every such curve was filed as active; the % refers to the signal ratio; note: % is set by controls: 0 for no effect and ±100 for the full control effect)
Method in brief: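 Cells were plated and incubated 5 h, compounds added in titration, then R1881 (10 nM final) as agonist. After 16 h at 37 C, CCF4 substrate was loaded for 2 h at room temperature and fluorescence measured.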

[4] = molecular target: Bile acid receptor (Homo sapiens) (UniProt Q96RI1); experiment: qHTS assay for small molecule antagonists of farnesoid X receptor signaling (AID 588526); note: % is set by controls: 0 for no effect and ±100 for the full control effect
Method in brief: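 Antagonist mode: titrated compounds tested against chenodeoxycholic acid stimulation (normalized to 50 uM CDCA and DMSO) in GeneBLAzer HEK293T cells for 16 h. Beta-lactamase read by CCF4 fluorescence; IC50 from Hill fits.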

[5] = molecular target: Bile acid receptor (Homo sapiens) (UniProt Q96RI1); experiment: qHTS assay for small molecule agonists of farnesoid X receptor signaling (AID 588527); conditions: HEK293T FXR-UAS-bla, beta-lactamase ratio, 16 h; activation: stronger effect = higher value;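 note: series mostly up to about 77 µM; 0% = vehicle basal and 100% = reference agonist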
Method in brief: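 Read-out: beta-lactamase reporter fluorescence with CCF4 substrate in GeneBLAzer FXR-UAS-bla HEK293T cells, after 16 h compound exposure at 37 C. Response scaled between DMSO basal (0%) and chenodeoxycholic acid at 100 uM (100%).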

[6] = molecular target: Glucocorticoid receptor (Homo sapiens) (UniProt P04150); experiment: qHTS assay for small molecule agonists of glucocorticoid receptor signaling (AID 588532; active = well fitted curve in the direction sought with a large enough effect in the signal ratio, with a control signal flat; the % refers to the signal ratio;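 note: 100% = dexamethasone at 0.1 µM and 0% = DMSO only wells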); conditions: HeLa MMTV-bla, beta-lactamase ratio, agonist, 18 h; stronger effect = higher value; percent of dexamethasone control, DMSO zero
Method in brief: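 Cells were plated and rested 3-5 h at 37 C, compounds were added in titration and incubated 18 h, then CCF4 substrate was loaded for 2 h at RT before reading blue/green fluorescence. EC50 came from Hill-equation fitting.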

[7] = molecular target: Glucocorticoid receptor (Homo sapiens) (UniProt P04150); experiment: qHTS assay for small molecule antagonists of glucocorticoid receptor signaling (AID 588533; active = well fitted inhibition curve with a large enough effect in the signal ratio, with a control signal flat, not every such curve was filed as active; the % refers to the signal ratio)
Method in brief: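 Antagonist-mode qHTS: compound titrations added to GRE-bla HeLa cells, then dexamethasone 2 nM final; 18 h, 37 C. CCF4 FRET fluorescence normalized to dexamethasone and DMSO; IC50 from Hill fit.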

[8] = molecular target: Peroxisome proliferator-activated receptor delta (Homo sapiens) (UniProt Q03181); experiment: qHTS assay for small molecule agonists of peroxisome proliferator-activated receptor delta signaling (AID 588534);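 note: 0% = DMSO basal wells and 100% = positive control agonist at 10 µM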
Method in brief: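 Titration series tested in agonist mode on beta-lactamase reporter cells; 18 hrs at 37 C after a 5 hr pre-incubation. Readout: CCF4 fluorescence, 2 hrs RT. Hill equation gives EC50 and maximal response.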

[9] = qHTS assay for small molecule antagonists of peroxisome proliferator-activated receptor delta signaling (AID 588535; active = well fitted inhibition curve with a large enough effect in the signal ratio, with a control signal flat, not every such curve was filed as active; the % refers to the signal ratio;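 for max response: cells co-treated with a PPAR-delta agonist as stimulator during compound exposure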); conditions: HEK293T PPARd-UAS-bla, beta-lactamase FRET ratio, 18 h; 460 nm channel
Method in brief: (§1)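 Beta-lactamase reporter read-out (405 nm excitation, 460/530 nm emission) after CCF4 loading for 2 hrs at RT. HEK293T PPAR-delta-UAS-bla cells, 2% charcoal/dextran FBS, compounds for 18 hrs at 37 C. Hill fit gave IC50 and efficacy.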

[10] = molecular target: Peroxisome proliferator-activated receptor delta (Homo sapiens) (UniProt Q03181); experiment: as above
Method in brief: as §1

[11] = molecular target: Peroxisome proliferator-activated receptor gamma (Homo sapiens) (UniProt P37231); experiment: qHTS assay for small molecule agonists of peroxisome proliferator-activated receptor gamma signaling (AID 588536; active = well fitted curve in the direction sought with a large enough effect in the signal ratio, with a control signal flat, not every such curve was filed as active; the % refers to the signal ratio;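 note: 0% = DMSO basal wells and 100% = rosiglitazone at 2 µM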)
Method in brief: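 Beta-lactamase reporter read-out: CCF4 fluorescence (ex 405, em 460/530 nm) after 2 h at RT. HEK293 GeneBLAzer cells were treated for 16 h at 37 C. Hill fits gave EC50 and efficacy versus 2 uM rosiglitazone (100%) and DMSO (0%).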

[12] = molecular target: Peroxisome proliferator-activated receptor gamma (Homo sapiens) (UniProt P37231); experiment: qHTS assay for small molecule antagonists of peroxisome proliferator-activated receptor gamma signaling (AID 588537; active = well fitted inhibition curve with a large enough effect in the signal ratio, with a control signal flat, not every such curve was filed as active; the % refers to the signal ratio;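 note: reporter cells co-stimulated with 50 nM rosiglitazone agonist during compound treatment; % of control where 0% means no effect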)
Method in brief: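 Read-out: CCF4 fluorescence (ex 405, em 460/530 nm) after 2 h at RT. Cells were HEK293 carrying a UAS-bla reporter and treated 16 h at 37 C with compound plus rosiglitazone (50 nM final). Normalized to rosiglitazone and DMSO.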

[13] = qHTS assay for small molecule agonists of retinoid X receptor alpha signaling (AID 588544); conditions: HEK293T RXRa-UAS-bla, beta-lactamase reporter, 18 h; 530 nm emission;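 for activation: 0% = DMSO basal wells and 100% = reference agonist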
[14] = molecular target: Retinoic acid receptor RXR-alpha (Homo sapiens) (UniProt P19793); experiment: as above
[15] = molecular target: Thyroid hormone receptor beta (Homo sapiens) (UniProt P10828); experiment: qHTS assay for small molecule agonists of thyroid hormone receptor beta signaling (AID 588545)
Method in brief: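 HEK 293 TR-UAS-bla; agonist mode; 18 hrs, 37 C; CCF4, ex 405/em 460 and 530 nm; norm. T3 10 nM = 100%, DMSO = 0%; Hill fit → EC50, efficacy.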

[16] = qHTS assay for small molecule antagonists of retinoid X receptor alpha signaling (AID 588546; active = well fitted inhibition curve with a large enough effect in the signal ratio, with a control signal flat, not every such curve was filed as active; the % refers to the signal ratio); conditions: HEK293T RXRa-UAS-bla, beta-lactamase ratio, antagonist mode; measured here: W530 green channel, cytotoxicity proxy
Method in brief: (§2)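 Beta-lactamase reporter inhibition, read as CCF4 fluorescence ratio (ex 405, em 460/530 nm) after 2 h at RT. HEK293T UAS-bla cells, 2500/well, were stimulated with 9-cis-RA at 500 or 100 nM final alongside test compound for 18 h at 37 C.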

[17] = molecular target: Retinoic acid receptor RXR-alpha (Homo sapiens) (UniProt P19793); experiment: as above; conditions: HEK293T RXRa-UAS-bla, beta-lactamase ratio, antagonist mode
Method in brief: as §2

[18] = molecular target: Thyroid hormone receptor beta (Homo sapiens) (UniProt P10828); experiment: qHTS assay for small molecule antagonists of thyroid hormone receptor beta signaling (AID 588547; active = well fitted inhibition curve with a large enough effect in the signal ratio, with a control signal flat, not every such curve was filed as active; the % refers to the signal ratio); conditions: TR-UAS-bla HEK293, beta-lactamase ratio, antagonist mode, 18 h
Method in brief: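 TR-UAS-bla GripTite HEK293 cells in 2% charcoal/dextran FBS medium; compounds 0.59 nM to 92 uM with T3 at 0.4nM final, 18 h at 37 C. Beta-lactamase read by CCF4 fluorescence (460/530 nm); Hill fits gave IC50 and efficacy.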

[19] = qHTS assay for small molecule activators of the nuclear factor-kappa B (NF-kB) signaling pathway (AID 651749; active = well fitted activation curve with a large enough effect in the signal ratio; the % refers to the signal ratio; note: series mostly up to about 77 µM; % of control where 0% means no effect); conditions: NF-kB-bla ME-180 cells, beta-lactamase FRET ratio, 16 h; activation: stronger effect = higher value
Method in brief: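 NF-kB-bla ME-180 cells, 2,000/well; 23 nL compound or DMSO pinned; 16 hr, 37C/5% CO2; beta-lactamase FRET read-out.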

[20] = molecular target: Peroxisome proliferator-activated receptor alpha (Homo sapiens) (UniProt Q07869); experiment: qHTS assay for small molecule agonists of the peroxisome proliferator-activated receptor alpha (PPARalpha) signaling pathway (AID 651778; active = well fitted curve in the direction sought with a large enough effect; an effect the other way counts as inactive or inconclusive; note: % of control where 0% means no effect); conditions: PathHunter PPARalpha complementation, chemiluminescence, 6 h; stronger effect = higher value
Method in brief: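 Enzyme-fragment complementation assay in which ligand-bound PPARalpha translocates and forms an active enzyme that generates chemiluminescence. Cells were plated overnight, exposed to compound for 6 hr at 37 C, and then given detection reagent for 60 min at room temperature.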

[21] = qHTS assay for small molecule agonists of the antioxidant response element (ARE) signaling pathway measured by Nrf2-dependant transcriptional activity (AID 720636; active = well fitted curve in the direction sought with a large enough effect in the repeat runs; an effect the other way counts as inactive or inconclusive;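 note: HepG2 cells with an ARE-driven luciferase reporter; % of control where 0% means no effect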)
Method in brief: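 HepG2 ARE-luc reporter line, 1% dialyzed FBS; 6 hr attachment at 37 C, compound pinned in, 16 hr at 37 C/5% CO2; ONE-Glo, 30 min RT, luminescence read.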

[22] = qHTS assay for small molecule agonists of the antioxidant response element (ARE) signaling pathway measured by Nrf2-dependant transcriptional activity - cell viability counter screen (AID 720653; active = well fitted curve in the direction sought with a large enough effect in the repeat runs; an effect the other way counts as inactive or inconclusive; note: % is set by controls: 0 for no effect and ±100 for the full control effect); conditions: ARE-bla HepG2 viability, CellTiter-Glo ATP luminescence, 16 h; max response: stronger effect = lower value
Method in brief: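 ARE-bla HepG2 cells treated with compounds for 16 h at 37C; this counter screen measures viability as intracellular ATP by CellTiter-Glo luminescence after 30 min at room temperature.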

[23] = qHTS assay for cell viability of HEK293 cells (AID 743288; active = well fitted curve in the direction sought with a large enough effect; an effect the other way counts as inactive or inconclusive; note: % is set by controls: 0 for no effect and ±100 for the full control effect; nearly all actives have a fitted effect of over 50% in size); conditions: ATP luminescence (CellTiter-Glo), 18 h; max response: stronger effect = lower value
Method in brief: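 Viable-cell counts were inferred from luciferase-based ATP content in HEK293 cells seeded at 2,000/well, pre-incubated ≥5 h, then dosed with DMSO-solubilised compounds for 18 h at 37 C.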

[24] = qHTS assay for cell viability of the p53RE-bla HCT-116 cell line (AID 743292; active = well fitted curve in the direction sought with a large enough effect; an effect the other way counts as inactive or inconclusive; note: % is set by controls: 0 for no effect and ±100 for the full control effect; nearly all actives have a fitted effect of over 55% in size)
Method in brief: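 Luminescent ATP quantitation (CellTiter-Glo) served as the viability read-out; reagent was added after 16 h compound exposure at 37 C and read after 30 min at room temperature. Cells: p53RE-bla HCT-116, 4,000 per well.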

[25] = qHTS for Inhibitors of the Functional Ribonucleoprotein Complex (vRNP) of Lassa (LASV) Arenavirus: LASV Primary Screen - GLuc reporter signal (AID 1347082; calls by dose curve; tested in HEK293 reporter line; note: series mostly up to about 57 µM; % is set by controls: 0 for no effect and ±100 for the full control effect; nearly all actives have a fitted effect of over 60% in size)
[26] = qHTS for Inhibitors of the Functional Ribonucleoprotein Complex (vRNP) of Lassa (LASV) Arenavirus: Viability assay - alamar blue signal for LASV Primary Screen (AID 1347083; calls by dose curve; tested in HEK293 reporter line; note: series mostly up to about 57 µM; % is set by controls: 0 for no effect and ±100 for the full control effect; nearly all actives have a fitted effect of over 80% in size)
[27] = molecular target: Nuclear receptor subfamily 1 group I member 2 (Rattus norvegicus) (UniProt Q9R1A7); experiment: qHTS assay for small molecule activators of the rat pregnane X receptor (rPXR) signaling pathway (AID 651751; call rule not given here; note: 0% is about no effect); conditions: rPXR reporter cells, luciferase (One-Glo), 24 h
[28] = qHTS assay for small molecule activators of the human pregnane X receptor (PXR) signaling pathway (AID 720659; call rule not given here; note: 0% is about no effect)
[29] = molecular target: Alpha-galactosidase (Coffea arabica) (UniProt Q42656); experiment: Counterscreen for Glucocerebrosidase Inhibitors: qHTS Assay for Coffee Bean alpha-Galactosidase at pH 5.9 (AID 998; active = well fitted curve in the direction sought with a large enough effect; an effect the other way counts as inactive or inconclusive;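 note: plate controls were uninhibited enzyme for no effect and no-enzyme basal signal for full effect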)
Method in brief: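 Enzyme 2 nM + cpd (0.7 nM–77 uM titration) + 4-MU-alpha-Gal 80 uM, pH 5.9 citrate/Tween-20, RT 20 min, NaOH/glycine stop pH 10, fluor 365/440. Normalized to no-enzyme and full-activity controls; Hill-fit AC50.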

[30] = Validation screen for inhibitors of Lassa infection (AID 463096); note: % is set by controls: 0 for no effect and ±100 for the full control effect
[31] = Inducers of the Endoplasmic Reticulum Stress Response (ERSR) in human glioma: Validation (AID 504836; active = well fitted curve in the direction sought with a large enough effect; an effect the other way counts as inactive or inconclusive; note: 0% is about no effect)
Method in brief: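 Stably transfected U87-MG glioma cells carrying a GRP78-based luciferase sensor; 16 h compound incubation. Luminescence end-point read 10 min after Bright-Glo addition at room temperature.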

Peroxisome proliferator-activated receptor delta (Homo sapiens), sequence (Q03181 whole entry, looked up): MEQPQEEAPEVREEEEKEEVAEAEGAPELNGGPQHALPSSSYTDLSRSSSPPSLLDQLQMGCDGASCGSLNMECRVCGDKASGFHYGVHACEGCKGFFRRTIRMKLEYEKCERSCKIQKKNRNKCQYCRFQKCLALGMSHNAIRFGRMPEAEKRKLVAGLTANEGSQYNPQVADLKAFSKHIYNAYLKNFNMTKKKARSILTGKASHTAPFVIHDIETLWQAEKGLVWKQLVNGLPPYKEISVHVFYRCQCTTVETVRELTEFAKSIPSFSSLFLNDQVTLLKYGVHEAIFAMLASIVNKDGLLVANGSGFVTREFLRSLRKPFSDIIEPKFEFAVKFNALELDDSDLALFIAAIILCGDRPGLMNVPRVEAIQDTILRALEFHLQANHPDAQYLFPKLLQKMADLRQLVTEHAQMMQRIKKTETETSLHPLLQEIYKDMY
Peroxisome proliferator-activated receptor gamma (Homo sapiens), sequence (P37231 whole entry, looked up): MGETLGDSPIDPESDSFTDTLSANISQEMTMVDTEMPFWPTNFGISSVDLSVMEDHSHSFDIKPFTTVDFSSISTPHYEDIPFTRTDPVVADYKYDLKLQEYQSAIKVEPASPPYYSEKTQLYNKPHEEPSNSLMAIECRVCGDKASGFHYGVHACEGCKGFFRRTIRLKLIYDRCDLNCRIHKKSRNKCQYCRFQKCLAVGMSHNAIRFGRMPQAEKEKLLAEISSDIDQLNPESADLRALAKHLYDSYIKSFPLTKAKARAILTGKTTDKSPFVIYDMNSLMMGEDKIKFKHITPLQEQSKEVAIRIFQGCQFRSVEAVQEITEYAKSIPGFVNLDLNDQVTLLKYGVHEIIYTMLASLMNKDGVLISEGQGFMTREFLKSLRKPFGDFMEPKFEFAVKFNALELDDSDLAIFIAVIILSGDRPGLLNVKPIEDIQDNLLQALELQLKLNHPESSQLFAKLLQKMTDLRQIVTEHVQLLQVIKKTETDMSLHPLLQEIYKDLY
Bile acid receptor (Homo sapiens), sequence (Q96RI1 whole entry, looked up): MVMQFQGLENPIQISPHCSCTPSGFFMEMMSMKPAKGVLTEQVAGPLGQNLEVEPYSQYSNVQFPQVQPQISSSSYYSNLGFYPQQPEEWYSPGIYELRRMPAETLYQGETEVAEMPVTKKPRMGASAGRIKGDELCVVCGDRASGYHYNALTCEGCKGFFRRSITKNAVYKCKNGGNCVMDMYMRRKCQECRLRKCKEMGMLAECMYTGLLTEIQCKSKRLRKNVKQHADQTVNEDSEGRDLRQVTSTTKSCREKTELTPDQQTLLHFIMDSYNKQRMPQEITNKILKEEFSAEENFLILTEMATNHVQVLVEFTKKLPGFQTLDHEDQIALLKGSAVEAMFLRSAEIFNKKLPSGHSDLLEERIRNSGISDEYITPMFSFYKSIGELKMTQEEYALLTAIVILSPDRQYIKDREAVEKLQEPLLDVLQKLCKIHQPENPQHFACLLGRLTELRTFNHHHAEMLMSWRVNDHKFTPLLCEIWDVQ
Androgen receptor (Homo sapiens), sequence (P10275 whole entry, looked up): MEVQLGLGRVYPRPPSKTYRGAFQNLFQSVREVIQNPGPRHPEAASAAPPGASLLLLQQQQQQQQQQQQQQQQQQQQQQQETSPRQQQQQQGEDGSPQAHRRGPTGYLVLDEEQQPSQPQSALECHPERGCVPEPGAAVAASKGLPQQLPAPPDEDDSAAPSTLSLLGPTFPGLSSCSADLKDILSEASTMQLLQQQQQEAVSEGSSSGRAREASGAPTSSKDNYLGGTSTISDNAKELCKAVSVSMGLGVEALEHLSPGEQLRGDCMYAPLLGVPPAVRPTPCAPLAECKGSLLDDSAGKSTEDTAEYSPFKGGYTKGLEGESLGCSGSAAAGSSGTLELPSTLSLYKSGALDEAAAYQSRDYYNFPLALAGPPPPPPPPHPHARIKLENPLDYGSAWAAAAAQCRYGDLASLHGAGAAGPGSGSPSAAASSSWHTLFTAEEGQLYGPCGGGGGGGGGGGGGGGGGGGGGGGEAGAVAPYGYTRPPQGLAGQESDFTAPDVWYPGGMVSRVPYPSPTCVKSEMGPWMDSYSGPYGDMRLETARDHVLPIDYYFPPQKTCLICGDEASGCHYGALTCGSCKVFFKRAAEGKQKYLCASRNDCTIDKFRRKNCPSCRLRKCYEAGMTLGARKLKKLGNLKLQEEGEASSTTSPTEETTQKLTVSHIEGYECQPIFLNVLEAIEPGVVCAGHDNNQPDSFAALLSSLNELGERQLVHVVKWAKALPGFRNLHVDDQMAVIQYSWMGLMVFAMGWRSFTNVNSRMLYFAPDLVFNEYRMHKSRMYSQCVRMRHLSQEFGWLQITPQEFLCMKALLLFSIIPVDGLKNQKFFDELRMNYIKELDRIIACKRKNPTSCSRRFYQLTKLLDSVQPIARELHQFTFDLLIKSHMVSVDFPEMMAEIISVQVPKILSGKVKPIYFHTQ
Glucocorticoid receptor (Homo sapiens), sequence (P04150 whole entry, looked up): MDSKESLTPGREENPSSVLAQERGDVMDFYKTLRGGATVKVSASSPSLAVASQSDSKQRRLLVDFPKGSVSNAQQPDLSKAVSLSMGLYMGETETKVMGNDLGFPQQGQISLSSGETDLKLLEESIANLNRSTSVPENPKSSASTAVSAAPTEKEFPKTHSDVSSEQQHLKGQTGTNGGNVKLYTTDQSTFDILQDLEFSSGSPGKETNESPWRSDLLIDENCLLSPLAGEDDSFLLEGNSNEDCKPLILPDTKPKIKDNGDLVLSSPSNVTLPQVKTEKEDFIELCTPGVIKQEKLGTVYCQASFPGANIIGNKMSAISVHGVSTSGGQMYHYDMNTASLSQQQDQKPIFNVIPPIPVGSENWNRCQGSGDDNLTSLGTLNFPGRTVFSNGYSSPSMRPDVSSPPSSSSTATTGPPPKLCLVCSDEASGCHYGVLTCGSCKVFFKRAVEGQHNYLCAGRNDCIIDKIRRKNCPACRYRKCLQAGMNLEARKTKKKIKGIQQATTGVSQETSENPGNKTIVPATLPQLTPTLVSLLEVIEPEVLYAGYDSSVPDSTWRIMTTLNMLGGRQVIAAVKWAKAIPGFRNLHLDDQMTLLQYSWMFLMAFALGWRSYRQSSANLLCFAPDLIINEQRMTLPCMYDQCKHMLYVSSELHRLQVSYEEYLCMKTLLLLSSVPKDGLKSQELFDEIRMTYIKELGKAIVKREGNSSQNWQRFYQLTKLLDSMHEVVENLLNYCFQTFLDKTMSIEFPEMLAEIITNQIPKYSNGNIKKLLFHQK
Retinoic acid receptor RXR-alpha (Homo sapiens), sequence (P19793 whole entry, looked up): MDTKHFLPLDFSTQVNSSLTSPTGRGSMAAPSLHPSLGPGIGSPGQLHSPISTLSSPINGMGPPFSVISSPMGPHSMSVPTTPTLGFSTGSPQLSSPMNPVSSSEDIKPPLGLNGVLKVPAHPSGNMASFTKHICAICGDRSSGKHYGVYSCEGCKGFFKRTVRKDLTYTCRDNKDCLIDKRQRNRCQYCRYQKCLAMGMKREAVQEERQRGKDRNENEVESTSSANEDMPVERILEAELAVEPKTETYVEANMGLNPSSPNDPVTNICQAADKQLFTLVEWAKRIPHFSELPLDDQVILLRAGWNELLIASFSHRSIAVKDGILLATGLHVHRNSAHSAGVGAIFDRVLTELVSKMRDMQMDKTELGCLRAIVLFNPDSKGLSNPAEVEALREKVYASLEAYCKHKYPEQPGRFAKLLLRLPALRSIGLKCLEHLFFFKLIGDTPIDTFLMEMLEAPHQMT
Thyroid hormone receptor beta (Homo sapiens), sequence (P10828 whole entry, looked up): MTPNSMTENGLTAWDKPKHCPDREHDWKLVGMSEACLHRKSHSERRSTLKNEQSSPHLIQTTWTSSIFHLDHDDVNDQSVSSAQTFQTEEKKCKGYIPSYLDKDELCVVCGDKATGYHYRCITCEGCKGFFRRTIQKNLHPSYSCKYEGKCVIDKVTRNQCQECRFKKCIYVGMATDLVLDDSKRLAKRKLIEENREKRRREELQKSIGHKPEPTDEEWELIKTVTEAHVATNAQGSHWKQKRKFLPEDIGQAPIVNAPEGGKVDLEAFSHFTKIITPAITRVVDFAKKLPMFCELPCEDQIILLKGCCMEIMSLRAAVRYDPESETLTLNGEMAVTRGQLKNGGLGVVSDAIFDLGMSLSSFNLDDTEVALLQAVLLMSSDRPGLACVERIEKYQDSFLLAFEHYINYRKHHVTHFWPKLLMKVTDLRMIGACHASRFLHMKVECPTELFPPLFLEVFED
Nuclear receptor subfamily 1 group I member 2 (Rattus norvegicus), sequence (Q9R1A7 whole entry, looked up): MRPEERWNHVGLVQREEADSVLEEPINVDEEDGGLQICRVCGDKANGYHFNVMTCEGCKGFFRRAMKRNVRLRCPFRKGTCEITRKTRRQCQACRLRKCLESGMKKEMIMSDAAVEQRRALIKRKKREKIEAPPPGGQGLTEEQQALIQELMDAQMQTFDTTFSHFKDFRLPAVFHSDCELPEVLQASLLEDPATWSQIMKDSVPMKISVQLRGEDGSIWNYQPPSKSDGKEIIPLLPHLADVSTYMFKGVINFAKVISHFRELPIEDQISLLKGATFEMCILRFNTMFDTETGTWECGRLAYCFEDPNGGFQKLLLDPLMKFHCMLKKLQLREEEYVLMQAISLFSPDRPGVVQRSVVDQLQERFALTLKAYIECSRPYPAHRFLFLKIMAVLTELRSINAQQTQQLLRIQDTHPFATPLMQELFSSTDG
Alpha-galactosidase (Coffea arabica), sequence (Q42656 whole entry, looked up): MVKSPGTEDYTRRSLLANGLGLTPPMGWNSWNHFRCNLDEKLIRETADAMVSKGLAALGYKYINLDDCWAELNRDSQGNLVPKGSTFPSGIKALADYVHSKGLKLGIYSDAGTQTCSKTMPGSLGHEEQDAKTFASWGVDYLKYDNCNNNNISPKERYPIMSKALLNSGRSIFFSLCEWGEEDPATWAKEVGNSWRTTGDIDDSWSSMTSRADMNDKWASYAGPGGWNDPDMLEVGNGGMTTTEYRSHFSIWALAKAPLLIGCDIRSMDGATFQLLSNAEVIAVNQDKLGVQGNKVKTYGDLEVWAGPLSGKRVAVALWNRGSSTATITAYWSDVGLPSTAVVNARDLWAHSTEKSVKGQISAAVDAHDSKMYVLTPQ

CCCCOP(=O)(O)OCCCC
-20.1%: max response [13]
-2.61%: max response [16]
inactive: Potency [1] | activation [2] -1.97% | outcome [3] | Potency [4] | activation [5] 1.99% | activation [6] -1.37% | Potency [7] | Potency [8] | outcome [10] | outcome [11] | Potency [12] | outcome [14] | Potency [15] | max response [17] -17.7% | activity change % (negative = inhibition) [18] 3.56% | activation [19] 1.33% | max response [20] -1.16% | Potency [21] | max response [22] -8.15% | max response [23] -9.76% | outcome [24] | Potency [25] | Potency [26] | max response [27] 5.92% | outcome [28]
24.1%: max response [9]

Nn1nnc2ccccc21
inactive: outcome [29] | Potency [30] | outcome [31] | Potency [25] | Potency [26]
